“And” between values parts separate entries of the source, which are not always exact repeats. Equal values may be shown once. The campaign covered roughly 5,500 compounds. About 2,000 (36%) were called active. Roughly 18% stayed inconclusive and do not appear here. Rule as the data show it: active = normalized growth mostly below about 0.91 (no sharp cut-off); inconclusive = no clear call, values can overlap the other calls; inactive = mostly above about 0.92. The list shows a part of the results.
Assay: chemical genetic growth profiling, strain panel (AID 1159580);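 also: tested at 20 µM; growth read once vehicle control cultures reached saturation at 30 °C; 1 = growth at the plate median or of vehicle wells; lower values mean less growth of the strain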
Conditions: S. cerevisiae deletion strains, growth OD

Measured: normalized growth

COc1ccc(C(=O)CC(=O)c2ccc(C(C)(C)C)cc2)cc1
inactive: locus YAL013W, strain DEP1, hits give low values 0.998 | locus YAL021C, strain ccr4, hits give low values 0.999 | locus YAL026C, strain drs2, hits give low values 0.996 | locus YAL030W, strain snc1, hits give low values 0.993 | locus YBL061C, strain skt5, hits give low values 0.99 | locus YBR009C, strain hhf1, hits give low values 0.976 | locus YBR021W, strain FUR4, hits give low values 0.979 | locus YBR023C, strain chs3, hits give low values 0.987 | locus YBR171W, strain sec66, hits give low values 1.03 | locus YBR229C, strain ROT2, hits give low values 0.997 | locus YBR231C, strain swc5, hits give low values 0.997 | locus YBR279W, strain paf1, hits give low values 0.991 | locus YCL011C, strain gbp2, hits give low values 0.995 | locus YCL016C, strain dcc1, hits give low values 0.984 | locus YCL029C, strain bik1, hits give low values 1.01 | locus YCL069W, strain vba3, hits give low values 0.993 | locus YCR088W, strain abp1, hits give low values 0.99 | locus YDL005C, strain med2, hits give low values 0.983 | locus YDL035C, strain GPR1, hits give low values 0.954 | locus YDL040C, strain nat1, hits give low values 0.98 | locus YDL074C, strain BRE1, hits give low values 0.933 | locus YDL101C, strain DUN1, hits give low values 0.99 | locus YDL134C, strain PPH21, hits give low values 1.01 | locus YDL185W, strain tfp1, hits give low values 1 | locus YDL192W, strain arf1, hits give low values 1 | locus YDR001C, strain nth1, hits give low values 0.995 | locus YDR069C, strain doa4, hits give low values 0.989 | locus YDR101C, strain arx1, hits give low values 1 | locus YDR137W, strain rgp1, hits give low values 0.918 | locus YDR150W, strain NUM1, hits give low values 0.999 | locus YDR159W, strain sac3, hits give low values 1.01 | locus YDR162C, strain NBP2, hits give low values 0.851 | locus YDR195W, strain ref2 1.01 | locus YDR297W, strain sur2, hits give low values 1 | locus YDR318W, strain mcm21, hits give low values 0.994 | locus YDR334W, strain swr1, hits give low values 1.02 | locus YDR335W, strain msn5, hits give low values 1 | locus YDR388W, hits give low values 1.01 | locus YDR392W, strain spt3, hits give low values 1.02 | locus YDR502C, strain sam2, hits give low values 1.01 | locus YEL003W, strain gim4, hits give low values 0.992 | locus YEL037C, strain rad23, hits give low values 0.992 | locus YEL061C, strain CIN8 (second series), hits give low values 0.976 | locus YEL061C, strain CIN8, hits give low values 0.96 | locus YER015W, strain faa2, hits give low values 0.997 | locus YER016W, strain bim1, hits give low values 0.983 | locus YER110C, hits give low values 1.01 | locus YER111C, strain swi4, hits give low values 0.995 | locus YER155C, strain BEM2 (second series), hits give low values 1.01 | locus YER155C, strain BEM2, hits give low values 0.94 | locus YER167W, strain BCK2, hits give low values 0.987 | locus YFR010W, strain ubp6, hits give low values 1 | locus YGL078C, strain dbp3, hits give low values 0.996 | locus YGL086W, strain mad1, hits give low values 0.991 | locus YGL167C, strain pmr1, hits give low values 0.982 | locus YGL173C, strain kem1, hits give low values 0.989 | locus YGL227W, strain vid30, hits give low values 0.982 | locus YGL240W, strain doc1, hits give low values 0.986 | locus YGL248W, strain PDE1, hits give low values 0.986 | locus YGL253W, strain hxk2, hits give low values 0.99 | locus YGR078C, strain PAC10, hits give low values 0.931 | locus YGR135W, strain pre9, hits give low values 0.997 | locus YGR229C, strain SMI1, hits give low values 0.83 | locus YGR252W, strain gcn5, hits give low values 1.02 | locus YHR013C, strain ard1, hits give low values 0.945 | locus YHR027C, strain rpn1, hits give low values 0.992 | locus YHR030C, strain SLT2, hits give low values 0.929 and 0.981 | locus YHR079C, strain IRE1 (second series), hits give low values 1 | locus YHR079C, strain IRE1, hits give low values 0.984 | locus YHR094C, strain hxt1, hits give low values 1 | locus YHR129C, strain ARP1, hits give low values 1 | locus YHR142W, strain chs7, hits give low values 0.956 | locus YHR200W, strain rpn10, hits give low values 1 | locus YIL066C, strain RNR3, hits give low values 0.992 | locus YIL073C, strain SPO22, hits give low values 0.872 | locus YIL125W, strain kgd1, hits give low values 0.993 | locus YIR030C, strain dcg1, hits give low values 0.998 | locus YJL092W, strain hpr5, hits give low values 0.993 | locus YJL095W, strain BCK1 (second series), hits give low values 0.967 | locus YJL095W, strain BCK1, hits give low values 0.958 and 0.995 | locus YJL115W, strain asf1, hits give low values 1.01 | locus YJL129C, strain trk1, hits give low values 0.918 | locus YJL134W, strain LCB3, hits give low values 1 | locus YJL154C, strain vps35, hits give low values 0.993 | locus YJL166W, strain qcr8, hits give low values 0.976 | locus YJL168C, strain set2, hits give low values 1 | locus YJL187C, strain SWE1 (second series), hits give low values 1.01 | locus YJL187C, strain SWE1, hits give low values 1 | locus YJR043C, strain POL32, hits give low values 1 | locus YJR066W, strain TOR1, hits give low values 0.97
active: locus YJL164C, strain tpk1, hits give low values 0.913

Reference: PubChem BioAssay AID1159580 (chemical genetic matrix, 2015)
